# Test results from PubChem BioAssay.
# Inconclusive results are not listed. Active and inactive are the calls of the source. Cut-off read from the data, not from the text of the source: active = fluorescence slope change above about 50%; inconclusive = mostly about 31% to 49%; inactive = weaker than that.
# Molecular target: ATP-dependent translocase ABCB1 (Homo sapiens) (UniProt P08183)
# Test: P-glycoprotein substrate transport blockade – cell-based (AID 377)
# Conditions: MDR1-expressing cells, fluorescent substrate accumulation slope; stronger effect = higher value; concentration not given here
# ATP-dependent translocase ABCB1 (Homo sapiens), sequence (P08183 whole entry, looked up): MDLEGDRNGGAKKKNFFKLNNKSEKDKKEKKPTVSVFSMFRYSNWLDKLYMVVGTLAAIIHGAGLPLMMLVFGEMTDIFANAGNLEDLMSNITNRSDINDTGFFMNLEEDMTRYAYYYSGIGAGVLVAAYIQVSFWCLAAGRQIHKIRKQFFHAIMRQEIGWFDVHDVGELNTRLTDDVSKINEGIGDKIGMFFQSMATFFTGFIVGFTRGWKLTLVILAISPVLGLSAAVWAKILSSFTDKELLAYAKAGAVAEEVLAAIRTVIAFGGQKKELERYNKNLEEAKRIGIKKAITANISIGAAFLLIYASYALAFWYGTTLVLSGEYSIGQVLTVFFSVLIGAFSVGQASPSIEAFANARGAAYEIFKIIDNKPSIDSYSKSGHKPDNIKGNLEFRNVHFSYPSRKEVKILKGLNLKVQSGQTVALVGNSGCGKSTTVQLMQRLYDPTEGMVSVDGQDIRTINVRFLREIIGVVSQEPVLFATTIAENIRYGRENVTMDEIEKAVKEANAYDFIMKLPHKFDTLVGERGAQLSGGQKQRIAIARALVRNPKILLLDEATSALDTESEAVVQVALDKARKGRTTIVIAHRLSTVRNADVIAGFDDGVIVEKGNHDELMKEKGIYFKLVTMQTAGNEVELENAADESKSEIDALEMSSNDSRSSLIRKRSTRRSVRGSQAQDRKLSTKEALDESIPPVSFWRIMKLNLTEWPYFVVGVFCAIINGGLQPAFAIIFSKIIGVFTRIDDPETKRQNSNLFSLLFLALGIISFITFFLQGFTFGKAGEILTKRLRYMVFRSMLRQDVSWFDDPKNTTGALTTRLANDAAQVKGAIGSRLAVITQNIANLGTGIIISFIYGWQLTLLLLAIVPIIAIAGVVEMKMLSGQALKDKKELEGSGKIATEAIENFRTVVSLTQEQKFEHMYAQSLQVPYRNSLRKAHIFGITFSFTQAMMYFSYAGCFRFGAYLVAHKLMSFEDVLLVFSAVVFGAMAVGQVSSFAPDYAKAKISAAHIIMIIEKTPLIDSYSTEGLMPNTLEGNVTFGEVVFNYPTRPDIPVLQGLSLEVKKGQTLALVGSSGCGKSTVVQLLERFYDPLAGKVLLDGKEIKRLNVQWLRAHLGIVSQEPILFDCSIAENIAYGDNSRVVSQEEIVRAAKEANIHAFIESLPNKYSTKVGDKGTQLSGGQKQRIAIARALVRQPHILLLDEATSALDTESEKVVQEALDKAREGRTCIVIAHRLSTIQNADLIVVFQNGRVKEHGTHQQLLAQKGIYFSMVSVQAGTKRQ
smiles,measurement,value
CO[C@H]1/C=C/O[C@@]2(C)Oc3c(C)c(O)c4c(O)c(c(/C=N/N5CCN(C)CC5)c(O)c4c3C2=O)NC(=O)/C(C)=C\C=C\[C@H](C)[C@H](O)[C@@H](C)[C@@H](O)[C@@H](C)[C@H](OC(C)=O)[C@@H]1C,fluorescence slope change,69.2% (active)
